# Only some compounds are listed: those with a hit (about 19% of all), similar ones and a draw of the others.
# HT1080NT lethal – kills 2HG-producing HT-1080-NT fibrosarcoma cells | HT-1080-NT fibrosarcoma viability, CellTiter-Glo ATP luminescence, 48 h | Potency, µM (highest dose often 46.1 µM), without a hit: at the top dose activity, negative = less viability, usual class: cytotoxic | 1.6% of 360,000 active;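 further: NT is the 2HG producing partner of a matched IDH1 knockdown line; potency means the concentration at half of the fitted maximal effect; 0% = DMSO-treated cells and -100% = media-only wells without cells; nearly all actives have a fitted effect of over 55% in size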
#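 HT-1080-NT fibrosarcoma cells (2HG-overproducing), 750 cells/well in RPMI with 5% FBS, dosed after 2 h and incubated 48 h at 37C. CellTiter-Glo luminescence normalized to DMSO and no-cell wells; concentration-response curves fitted and classed.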
# DT40 TDP1 no CPT – qHTS for Inhibitors of human tyrosyl-DNA phosphodiesterase 1 (TDP1): qHTS in cells in absence of CPT; DT40 Tdp1-/- hTDP1 cells, no CPT, ATP luminescence, 48 h; 15% of 420,000 active; AID 686978, 2013; Potency, µM (series often up to 46.2 µM), for inactives: top-dose activity change, negative = growth inhibition, most hits filed as inhibitors; further: potency means the concentration at half of the fitted maximal effect; nearly all actives have a fitted effect of over 55% in size
#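 Camptothecin absent (DMSO only). Human TDP1-complemented DT40 knockout cells, 400 cells/well, 37 °C for minimum 48 hr; ATP measured via CellTiter-Glo, 30 min dark incubation, luminescence.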
# DT40 TDP1 CPT – DT40-hTDP1 cell growth loss with CPT; 12% of 420,000 active; chicken DT40 Tdp1-/-;hTDP1 cells + 20 nM CPT, ATP luminescence, 48 h; Potency, µM (doses to about 46.2 µM), for the others: top-dose activity change, negative = growth inhibition, hits mostly inhibitors; further: potency means the concentration at half of the fitted maximal effect; nearly all actives have a fitted effect of over 55% in size
#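 Chicken DT40 Tdp1-/- cells complemented with human TDP1, 400 cells/well, exposed to compounds plus 20 nM camptothecin for at least 48 h at 37 C; viability read as ATP content by CellTiter-Glo luminescence.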
# IL1B secr inh – blocks inflammasome-driven IL-1 beta release; activity change, % at 57.5 µM; THP-1 LPS/ATP IL-1B secretion, AlphaLISA, 16 h; hits give low values; 4.7% of 360,000 active; in the data active means activity change below about -50%; inconclusive means mostly about -30% to -49%
#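 Secreted IL-1B measured by AlphaLISA bead assay after 16 h compound exposure of THP-1 cells; compounds (final up to 57.5 uM) added 1 h before LPS (250 ng/mL) and ATP (1.25 mM) stimulation; lower signal means less secretion.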
# HT1080 IDH1KD tx – HT-1080 IDH1 knockdown cell toxicity (counter line) | HT-1080 IDH1 knockdown viability, ATP luminescence, 48 h | AID 686971 | Potency, µM (highest dose often 46.1 µM), without a hit: at the top dose activity, negative = toxicity, usual class: cytotoxic | 2% of 360,000 active;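 further: potency means the concentration at half of the fitted maximal effect; 0% = DMSO wells and -100% = cell-free medium wells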
#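 Knockdown cells (IDH1KD HT-1080) received compounds 2 h after plating at 750 cells/well and were kept 48 h at 37 °C in 5% FBS RPMI. A CellTiter-Glo luminescence read gave % activity for curve fitting.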
# ELG1 DNA repair – blocks ELG1-dependent DNA repair in HEK293T cells; Potency, µM (titrated, usually from 46.1 µM), inactives show top-dose activity change, negative = inhibition, most hits filed as inhibitors; HEK293T ELG1-luciferase reporter, luminescence, 16 h; DNA damage induced by 5-fluorouridine; AID 504467; 2.3% of 330,000 active; further: potency means the concentration at half of the fitted maximal effect; nearly all actives have a fitted effect of over 55% in size
#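 Step one: seed 2,000 cells per well. Step two: pin-transfer compound or DMSO alongside 5-fluorouridine. Step three: incubate 16 hr, 37 °C, 5% CO2. Step four: add ONE-Glo, wait 30 min, read luminescence.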
# The depositor's hits bear a star; ? = inconclusive; nt = not tested or not shown; ! = not active in a repeat. Unless noted, the call rests on the fitted dose curve; in most records, active means well fitted curve in the direction sought with a large enough effect; inconclusive means small, poorly fitted or top-dose-only effect, or another doubt; inactive means no such curve, though single readings can be large; an effect the other way counts as inactive or inconclusive. Unless noted, on the % scale 0 is the no-effect control and ±100 the full control effect.
SMILES,HT1080NT lethal,DT40 TDP1 no CPT,DT40 TDP1 CPT,IL1B secr inh,HT1080 IDH1KD tx,ELG1 DNA repair
CC(=O)Nc1cncc(-c2ccccc2N(C)C)n1,?,-17%,-7%,20,25%,nt
Clc1cccc(-c2nc(-c3ccccn3)no2)c1,?,?,-21%,13,?,?
C/C(=N\NC(=O)c1c(Cl)cnn1C)c1ccc(NC(=O)c2ccncc2)cc1,1%,21µM*,?,15,-27%,-28%
CC(=O)N(CCN(C(C)=O)c1ccccc1)c1ccccc1,-3%,-2%,-18%,-11,-7%,0%
O=C(c1ccccc1)c1nn(-c2ccccc2)c(=O)cc1C(F)(F)F,?,?,-6%,-88*,?,?
CCS(=O)(=O)N1CCC(C(=O)NCCC(C)C)CC1,nt,0%,-1%,nt,nt,nt
CCN1C(C(=O)c2ccccc2)=C(OC(=O)c2ccccc2OC)c2ccccc2S1(=O)=O,nt,3.3µM*,4.6µM*,nt,nt,nt
COc1ccccc1N1CCN(C(=O)Cn2ncc3c(=O)oc4ccccc4c32)CC1,nt,?,-12%,nt,nt,nt
O=C(CC1Sc2ccccc2NC1=O)Nc1cccnc1 (stereo not drawn),4%,-1%,25%,19,9%,-5%
COC(=O)c1c(-c2c(Cl)cccc2Cl)noc1C(=O)NN,0%,-6%,16%,9,0%,1%
Cc1ccc(C(=O)N/N=C/c2ccc(-c3ccccc3[N+](=O)[O-])o2)cn1,-13%,?,21µM*,9,-8%,-13%
Nc1nc2c(ncn2COC(CO)CO)c(=O)[nH]1,2%,2.6µM*,1.3µM*,3,8%,0%
O=C(N/N=C/c1ccccn1)c1ccc(Cl)cc1,-21%,12µM*,12µM*,-101*,?,?
CCOc1ccc(CN2CCc3nc(N4CCN(c5ccccn5)CC4)ncc3C2)cc1OC,nt,23µM*,23µM*,nt,nt,nt
C/C(Cl)=C\Cn1c(Nc2ccc(C)cc2)nc2c1c(=O)n(C)c(=O)n2C,-4%,?,?,21,-5%,5.2µM*
CN(C)c1ccc(/C=C/c2cc[n+]([O-])c3ccccc23)cc1,nt,-11%,-20%,nt,nt,nt
COc1ccc(CCNc2cc(N3CCN(C(=O)c4ccccc4F)CC3)ccc2[N+](=O)[O-])cc1OC,-2%,5.2µM*,4.6µM*,-2,?,4.1µM*
CCC(=O)N1CCC(C)(C(=O)Nc2ccc3c(c2)OCCO3)C1 (stereo not drawn),24%,-13%,-6%,31,14%,nt
COc1ccc(C(=O)C(CN2CCOCC2)c2ccccc2)cc1 (stereo not drawn),7.1µM*,3.3µM*,2.9µM*,-99*,2µM*,?
Cc1ccc(NC(=O)COC(=O)c2ccc3c(c2)NC(=O)C2CCCN32)cc1 (stereo not drawn),?,?,16µM*,6,-8%,-12%
COC(=O)c1ccc(NC(=O)c2nn(C)c3c2CS(=O)(=O)c2ccccc2-3)cc1,nt,-1%,-14%,nt,nt,nt
COc1ccc(CC(=O)NC(C)c2ccc3ccccc3c2)cc1 (stereo not drawn),0%,-8%,-12%,5,-1%,4%
CCc1nnc(NC(=O)c2ccc(N(C)S(=O)(=O)c3ccccc3)cc2)s1,2%,-22%,-27%,-6,-13%,-14%
CCNc1nc(NCC)nc(N/N=C/c2ccc(N(C)C)cc2)n1,7%,?,?,0,6%,17%
CC(=O)N1CCc2cc(Br)cc(S(=O)(=O)N3CCCCCC3)c21,-9%,-15%,-19%,-7,0%,?
SMILES,HT1080NT lethal,DT40 TDP1 no CPT,DT40 TDP1 CPT,IL1B secr inh,HT1080 IDH1KD tx,ELG1 DNA repair
Cc1ccc2cc(CN(CC3CCCO3)S(=O)(=O)c3ccc4c(c3)OCCO4)c(=O)[nH]c2c1C (stereo not drawn),5%,21µM*,18µM*,-5,10%,nt
C=C1c2nc3ccccc3n2C=C(c2ccc(C)cc2)N1c1ccccc1,21µM*,13µM*,8.2µM*,11,18µM*,nt
Cc1nc(-c2coc3cc(O)c(C)cc3c2=O)cs1,18µM*,?,-27%,36,23µM*,?
C/C(N)=C(/C#N)C(=O)CSc1nc(C2CCCCC2)n(-c2ccccc2)n1,-21%,?,13µM*!,-6,0%,?
CCOc1ccc(CNS(=O)(=O)c2cc3c(cc2C)NC(=O)CO3)cc1,nt,6%,-10%,nt,nt,nt
CCOc1ccc(-c2cc3c(=O)n(Cc4nc(-c5cccc(OC)c5OC)oc4C)ccn3n2)cc1Cl,nt,-1%,-5%,nt,nt,nt
N#CC(=NCc1cccnc1)C1=C(O)c2ccccc2C1=O,-3%,-15%,-12%,44,3%,0%
Cc1ccc(C(OCC(C)(C)C[N+](C)(C)C)c2ccccc2)cc1 (stereo not drawn),2%,5.2µM*,5.8µM*,-52*,1%,?
COc1cccc(NC(=O)N(C)C[C@H]2OCc3cnnn3CCCC(=O)N([C@H](C)CO)C[C@@H]2C)c1,4%,-11%,-15%,23,1%,nt
O=C(Nc1cccc(S(=O)(=O)N2CCOCC2)c1)c1ccc(Cl)c([N+](=O)[O-])c1,3%,?,?,-99*,-1%,6%
Cc1ccc(C(C)C)c(OCC(=O)Nc2ccc3c(c2)nc(CCNC(=O)c2ccco2)n3C)c1,nt,10µM*,?,nt,nt,nt

# Screening results: PubChem, National Center for Advancing Translational Sciences (NCATS)
